# Measurements as given in PubChem BioAssay (NCATS).
# Records with an inconclusive call do not appear. Unmarked numbers belong to inactive results. Activity calls are given as the source filed them. The call rests on the fitted dose curve; in most records, active means well fitted cell-killing curve with a large enough effect; inconclusive means small, poorly fitted or top-dose-only effect, or effect the other way; inactive means no such curve, though single readings can be large or run the other way.
# Assay: qHTS of pediatric cancer cell lines to identify multiple opportunities for drug repurposing: Confirmatory screen for NB-EBc1 cells (AID 1347115);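 further: cells exposed to compound for 48 h before the viability read; nearly all actives have a fitted effect of over 45% in size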
# Settings: NB-EBc1 neuroblastoma cells, viability (cytotoxicity); series mostly up to 45.9 µM; activity change, negative = cytotoxic: at the top concentration
# Procedure, shortened: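 Viability after 48 h compound treatment at 37C, 500-1,000 cells/well, read as ATP luminescence with CellTiter-Glo. Primary screens used 11-point (MIPE, 0.78 nM-46 µM) or 8-point (NPC, 0.59 nM-46 µM) final concentrations; follow-up screens used 11-point dilutions.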
# On the % scale 0 is the no-effect control and ±100 the full control effect; potency means the concentration at half of the fitted maximal effect.
SMILES,Potency,"activity change, negative = cytotoxic [%]"
C[C@@H]1CN(CCCn2c3ccccc3c3ccccc32)C[C@H](C)N1,14.7 µM (active),
NC(CO)(CO)CO,,17.3
C[C@]12CCC(=O)C=C1CC[C@H]1[C@@H]3CC[C@](O)(C(=O)CO)[C@@]3(C)C[C@H](O)[C@@]12F,,-1.25
C[C@H]1C[C@H]2[C@@H]3CCC4=CC(=O)C=C[C@]4(C)[C@@]3(Cl)[C@@H](O)C[C@]2(C)[C@@]1(O)C(=O)CO,,-15.7
CCCC(=O)O[C@]1(C(=O)CO)CC[C@H]2[C@@H]3CCC4=CC(=O)CC[C@]4(C)[C@H]3[C@@H](O)C[C@@]21C,,-4.16
C[C@]12C=CC(=O)C=C1[C@@H](F)C[C@@H]1[C@@H]2[C@@H](O)C[C@@]2(C)[C@H]1CC[C@]2(O)C(=O)CO,,8.48
O=C(CCCN1CCC(O)(c2ccc(Br)cc2)CC1)c1ccc(F)cc1,,-12
CC(=O)OCC(=O)[C@@]12OC(C)(C)O[C@@H]1C[C@H]1[C@@H]3C[C@H](F)C4=CC(=O)C=C[C@]4(C)[C@@]3(F)[C@@H](O)C[C@@]12C,,11.2
CCCCC(=O)O[C@]1(C(=O)CO)CC[C@H]2[C@@H]3CCC4=CC(=O)CC[C@]4(C)[C@H]3[C@@H](O)C[C@@]21C,,-5.91
CCC(C(=O)OCCN(CC)CC)c1ccccc1 (stereo unspecified),,-3.98
C=C1C[C@H]2[C@@H]3C=C(C)C4=CC(=O)CC[C@]4(C)[C@H]3CC[C@]2(C)[C@@]1(OC(C)=O)C(C)=O,,-7.44
CC(=O)OCC(=O)[C@@]1(O)[C@H](C)C[C@H]2[C@@H]3CCC4=CC(=O)C=C[C@]4(C)[C@@]3(F)[C@@H](O)C[C@@]21C,,-10.1
COc1cccc2c1C(=O)c1c(O)c3c(c(O)c1C2=O)C[C@@](O)(C(=O)CO)C[C@@H]3O[C@H]1C[C@H](N)[C@H](O)[C@H](C)O1,3.29 µM (active),
C[C@]12C=CC(=O)C=C1CC[C@@H]1[C@@H]2[C@@H](O)C[C@@]2(C)[C@H]1CC[C@]2(O)C(=O)CO,,4.27
CC(=O)OCC(=O)[C@@]1(O)CC[C@H]2[C@@H]3CCC4=CC(=O)C=C[C@]4(C)[C@H]3[C@@H](O)C[C@@]21C,,17.4
OC[C@H]1O[C@@H](n2cnc3c(=S)nc[nH]c32)[C@H](O)[C@@H]1O,3.69 µM (active),
COCc1c(C(C)C)nc(C(C)C)c(/C=C/[C@@H](O)C[C@@H](O)CC(=O)O)c1-c1ccc(F)cc1,4.14 µM (active),
NC(=O)CC[C@@H]1NC(=O)[C@H](Cc2ccccc2)NC(=O)[C@H](Cc2ccc(O)cc2)NC(=O)CCSSC[C@@H](C(=O)N2CCC[C@H]2C(=O)N[C@@H](CCCN=C(N)N)C(=O)NCC(N)=O)NC(=O)[C@H](CC(N)=O)NC1=O,,-7.4
CC1(C)O[C@@H]2C[C@H]3[C@@H]4C[C@H](F)C5=CC(=O)CC[C@]5(C)[C@H]4[C@@H](O)C[C@]3(C)[C@]2(C(=O)CO)O1,,0.972
CC(=O)Oc1ccc(C(c2ccc(OC(C)=O)cc2)c2ccccn2)cc1,,-1.56
C[C@@H]1C[C@H]2[C@@H]3CCC4=CC(=O)C=C[C@]4(C)[C@@]3(F)[C@@H](O)C[C@]2(C)[C@H]1C(=O)CO,,2.03
